Active and inactive are the calls of the source.
Columns and labels:
[1] = system: Human papillomavirus type 1a protein E7 (residues 44-93); test: HPV1a E7 fragment binders on microarrays, primary screen, biochemical, small-molecule microarray, residues 44-93, 635 nm fluorescence (AID 1108); details: small-molecule microarray binding, fluorescence 635 nm; higher = more signal;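 also: E7 fragment applied at 1 µg/mL in TBST for 1 h at 4 C; score combines spot fluorescence with its signal to noise ratio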
[2] = modulators of HCV replicon luciferase signal, primary screen, HCV replication inhibitor project, Huh7 cells, luciferase reporter (AID 1109); details: 48 h, higher = more signal;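 also: huh7 hepatoma cells harbouring a luciferase neomycin HCV replicon reporter; luciferase luminescence as measure of HCV replicon replication; test concentration not given here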
[3] = target: Left-right determination factor 2 (Homo sapiens) (UniProt O00292); test: LEFTY2 binders on small-molecule microarrays, primary screen, biochemical, small-molecule microarray, 635 nm fluorescence scan (AID 1110); details: LEFTY2 binding, higher = more signal
[4] = target: Calmodulin-1 (Homo sapiens) (UniProt P0DP23); test: CALM1 binders on microarrays, EGTA buffer, profiling panel, biochemical, small-molecule microarray, Cy5-labelled CALM1 (AID 1111); details: Cy5-CALM1 binding fluorescence, higher = more signal;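 also: labelled calmodulin applied in Tris saline Tween buffer holding calcium plus EGTA and DTT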
[5] = target: Calmodulin-1 (Homo sapiens) (UniProt P0DP23); test: calcium-bound CALM1 binders on microarrays, profiling panel, artefact control for SMM control-protein annotation, biochemical, small-molecule microarray, Cy5-labelled CALM1, plus calcium (AID 1112); details: Cy5-CALM1 binding fluorescence, higher = more signal;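 also: score merges spot fluorescence with signal to noise from triplicate slides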
[6] = small-molecule microarray binders of probe aWnt5a, primary screen, biochemical, biotinylated probe, 635/667 nm fluorescence (AID 1113); details: higher = more signal;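 also: score merges 667 nm fluorescence intensity with signal-to-noise per printed feature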
[7] = small-molecule microarray binders of probe aShh, primary screen, biochemical, biotinylated probe, 635/667 nm fluorescence (AID 1114); details: higher = more signal;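 also: probe is biotin-labelled aShh protein from a stem cell growth factor screen; measures binding of labelled protein to compounds printed on the slide; score merges feature fluorescence at 667 nm with signal-to-noise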
[8] = small-molecule microarray binders of probe aNog, primary screen, biochemical, biotinylated probe, 635/667 nm fluorescence (AID 1115); details: higher = more signal;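 also: probe is biotinylated aNog protein used at 0.15 µg/mL for 1 h at 4 C; z-score combines 667 nm fluorescence of each spot with its signal to noise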
[9] = target: Torsin-1A-interacting protein 1 (Homo sapiens) (UniProt Q5JTV8); test: LAP1 binders from COS7 cell lysate, primary screen, small-molecule microarray, 635/667 nm fluorescence (AID 1116); details: COS7-hLAP1 lysate binding, 635 nm fluorescence, higher = more signal
[10] = target: Alpha-bungarotoxin (Bungarus multicinctus) (UniProt P60615); test: alpha-bungarotoxin binders on microarray, profiling panel, artefact control for SMM control protein annotation, biochemical, small-molecule microarray, Alexa647 label, 635/667 nm fluorescence (AID 1117); details: alpha-BTX-A647 binding fluorescence, higher = more signal
Albumin (Bos taurus) = Albumin (Bos taurus) (UniProt P02769); test: bovine serum albumin binders on microarray, profiling panel, artefact control for SMM control protein annotation, biochemical, small-molecule microarray, Alexa647 label, 635/667 nm fluorescence (AID 1118); details: BSA-A647 binding, fluorescence 635 nm, higher = more signal;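 also: score merges 667 nm emission intensity and signal-to-noise per printed compound spot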
[11] = small-molecule microarray binders of probe aXIP, primary screen, biochemical, NeuroSMM set, 635/667 nm fluorescence (AID 1119); details: higher = more signal, called active from +8 up or from −8 down;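 also: probe is the protein aXip251-270 applied at 1 µg/mL to compound-printed slides; binding of probe to printed compounds measured as 667 nm fluorescence plus signal to noise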
[12] = small-molecule binders of probe aNOTCH3, primary screen, biochemical, small-molecule microarray, 635/667 nm fluorescence (AID 1120); details: higher = more signal;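 also: probe is a biotin-tagged antibody raised against NOTCH3 rather than NOTCH3 protein; score merges spot fluorescence near 667 nm with spot signal to noise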
[13] = small-molecule binders of probe aNOTCH2, primary screen, biochemical, small-molecule microarray, 635/667 nm fluorescence (AID 1121); details: higher = more signal;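 also: score merges feature fluorescence read at 667 nm with its signal to noise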
[14] = target: Carbonic anhydrase 2 (Homo sapiens) (UniProt P00918); test: CAII small-molecule binders, profiling panel, biochemical, small-molecule microarray, Alexa647-labelled CAII (AID 1122); details: CAII-A647 binding fluorescence, higher = more signal
[15] = COS7 lysate on small-molecule microarray, probe aHis, 635 nm (AID 1123); details: COS7 cell lysate, fluorescence, higher = more signal;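 also: z-score combines 667nm fluorescence intensity with signal-to-noise per printed compound spot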
[16] = compound binding in COS7 lysate, probe aLAP1, primary screen, cell lysate, small-molecule microarray (AID 1124); details: probe aLAP1, fluorescence, higher = more signal;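 also: lysate comes from COS7 cells expressing LAP1 and is applied at 0.3 µg/mL; score merges spot fluorescence near 667 nm with signal-to-noise over triplicate slides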
Sam68 (KHDRBS1) = test: Sam68 small-molecule binders, primary screen, biochemical, small-molecule microarray, 635 nm fluorescence (AID 1125); details: small-molecule microarray binding, higher = more signal;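 also: score merges 667 nm channel intensity with signal to noise over triplicate slides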
[17] = system: Chordin-like protein 2 (CHRDL2); test: CHRDL2 small-molecule binders, primary screen, biochemical, small-molecule microarray, 635 nm fluorescence (AID 1126); details: small-molecule microarray binding, fluorescence 635 nm; higher = more signal;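 also: printed compound slides probed with Chrdl2 protein at 4 µg/mL for 1 h at 4 C; score merges 667 nm emission intensity with signal to noise over three replicate slides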
[18] = target: Concanavalin-A (Canavalia ensiformis) (UniProt P02866); test: ConA small-molecule binders, primary screen, artefact control for SMM control protein annotation, biochemical, small-molecule microarray, Alexa647 label, 635 nm (AID 1127); details: ConA-A647 binding fluorescence, higher = more signal;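 also: z combines 667 nm emission intensity with signal-to-noise across three replicate slides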
Chain of Concanavalin-A (Canavalia ensiformis) (P02866 whole entry, looked up): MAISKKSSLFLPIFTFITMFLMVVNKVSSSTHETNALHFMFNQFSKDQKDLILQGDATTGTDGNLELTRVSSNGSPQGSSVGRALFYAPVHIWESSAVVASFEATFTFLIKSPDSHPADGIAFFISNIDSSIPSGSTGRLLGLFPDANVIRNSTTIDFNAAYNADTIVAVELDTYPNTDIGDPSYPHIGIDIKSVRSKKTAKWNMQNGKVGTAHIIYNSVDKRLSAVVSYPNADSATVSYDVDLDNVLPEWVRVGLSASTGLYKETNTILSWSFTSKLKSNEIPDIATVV

Chain of Albumin (Bos taurus) (P02769 whole entry, looked up): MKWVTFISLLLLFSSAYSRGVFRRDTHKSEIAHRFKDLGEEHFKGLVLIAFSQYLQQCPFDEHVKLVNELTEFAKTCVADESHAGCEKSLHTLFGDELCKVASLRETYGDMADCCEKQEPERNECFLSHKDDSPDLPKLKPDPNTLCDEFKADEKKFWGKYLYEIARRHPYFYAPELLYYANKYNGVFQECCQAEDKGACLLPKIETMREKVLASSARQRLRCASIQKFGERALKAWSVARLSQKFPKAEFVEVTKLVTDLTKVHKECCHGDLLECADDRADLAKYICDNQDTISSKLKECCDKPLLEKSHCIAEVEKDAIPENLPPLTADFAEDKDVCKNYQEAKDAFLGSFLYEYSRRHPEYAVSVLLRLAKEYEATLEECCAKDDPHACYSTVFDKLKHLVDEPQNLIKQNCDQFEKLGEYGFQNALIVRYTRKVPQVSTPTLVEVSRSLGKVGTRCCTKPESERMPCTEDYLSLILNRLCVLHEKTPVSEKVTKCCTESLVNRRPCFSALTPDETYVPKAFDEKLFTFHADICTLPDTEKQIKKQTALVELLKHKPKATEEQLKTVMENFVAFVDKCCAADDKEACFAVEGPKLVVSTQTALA
Chain of Torsin-1A-interacting protein 1 (Homo sapiens) (Q5JTV8 whole entry, looked up): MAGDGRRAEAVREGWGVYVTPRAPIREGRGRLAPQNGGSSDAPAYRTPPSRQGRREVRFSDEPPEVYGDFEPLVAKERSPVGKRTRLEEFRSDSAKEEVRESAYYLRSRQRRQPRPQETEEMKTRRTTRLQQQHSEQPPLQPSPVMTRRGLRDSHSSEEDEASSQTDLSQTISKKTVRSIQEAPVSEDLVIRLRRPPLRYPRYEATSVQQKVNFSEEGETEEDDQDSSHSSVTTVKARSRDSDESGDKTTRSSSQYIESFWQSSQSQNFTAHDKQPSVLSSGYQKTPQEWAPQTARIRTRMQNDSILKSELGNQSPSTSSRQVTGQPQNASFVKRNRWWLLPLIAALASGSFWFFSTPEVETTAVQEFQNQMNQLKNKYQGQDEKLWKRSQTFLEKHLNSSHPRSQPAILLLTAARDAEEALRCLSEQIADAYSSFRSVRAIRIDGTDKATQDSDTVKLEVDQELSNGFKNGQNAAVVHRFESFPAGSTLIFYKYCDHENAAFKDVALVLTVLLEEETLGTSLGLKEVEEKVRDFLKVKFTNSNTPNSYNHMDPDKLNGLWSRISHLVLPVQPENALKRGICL
Chain of Alpha-bungarotoxin (Bungarus multicinctus) (P60615 whole entry, looked up): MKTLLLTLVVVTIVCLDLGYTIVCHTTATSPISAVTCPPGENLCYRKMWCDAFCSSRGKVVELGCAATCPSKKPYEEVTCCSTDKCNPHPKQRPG
Chain of Left-right determination factor 2 (Homo sapiens) (O00292 whole entry, looked up): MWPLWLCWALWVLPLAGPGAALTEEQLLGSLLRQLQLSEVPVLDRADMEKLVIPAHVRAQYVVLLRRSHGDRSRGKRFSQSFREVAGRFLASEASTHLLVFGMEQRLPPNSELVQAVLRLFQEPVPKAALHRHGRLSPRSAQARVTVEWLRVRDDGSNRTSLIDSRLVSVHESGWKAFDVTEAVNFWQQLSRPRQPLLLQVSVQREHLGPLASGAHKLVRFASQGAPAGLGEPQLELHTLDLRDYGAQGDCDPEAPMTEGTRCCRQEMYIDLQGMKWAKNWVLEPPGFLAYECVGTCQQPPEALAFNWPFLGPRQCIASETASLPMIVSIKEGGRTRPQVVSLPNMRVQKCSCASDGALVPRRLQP

SMILES | composite z-score [1] | z-score [2] | composite z-score [3] | composite z-score [4] | composite z-score [5] | composite z-score [6] | composite z-score [7] | composite z-score [8] | composite z-score [9] | composite z-score [10] | composite z-score (Albumin (Bos taurus)) | composite Z-score [11] | composite z-score [12] | composite z-score [13] | composite z-score [14] | composite z-score [15] | composite z-score [16] | composite z-score (Sam68 (KHDRBS1)) | composite z-score [17] | composite z-score [18]
COC(=O)[C@@]1(Cc2ccc(F)cc2)[C@H]2c3cc(C(=O)N(C)C)n(CCCNc4ccc(C(F)(F)F)cc4Cl)c3C[C@H]2CN1C(=O)c1ccccc1 | 1.4 | -2.38 | -0.385 | 2.36 | 1.31 | 0.284 | 0.391 | 1.53 | 1.37 | 1.85 | 1.03 | -0.214 (inactive) | 0.568 | 0.116 | 0.778 | 2.87 | 0.12 | 1.3 | -0.841 | 1.17
C#C[C@H](O[Si](C#CCCCCCC)(C(C)C)C(C)C)c1ccccc1 | 0.228 | 0.242 | -0.234 | -0.302 | -0.351 | -0.131 | -0.341 | 0.167 | -0.0173 | 0.0612 | -0.22 | 0.364 (inactive) | -0.22 | -0.155 | 0.342 | 0.43 | -0.281 | 0.524 | -0.0786 | -0.0042
O=C1O[C@H](c2ccccc2)[C@H](c2ccccc2)N2[C@H]1[C@@H](C(=O)NC[C@H](O)c1ccccc1)[C@]1(C(=O)Nc3ccc(C#CC4=CCCCC4)cc31)[C@H]2c1ccc(O)cc1 | 1.38 | -2.02 | 0.538 | 0.784 | -0.566 | -0.0403 | -0.0146 | 0.0129 | 0.705 | 1.52 | 0.296 | -1.22 (inactive) | 0.0112 | -0.124 | 0.397 | 1.98 | 0.826 | 1.29 | 0.594 | 1.09
COCCOC(=O)N1C(=O)[C@@]2(c3cc(C#CCCO)ccc31)[C@H](c1ccc(O)cc1)N1[C@H](c3ccccc3)[C@H](c3ccccc3)OC(=O)[C@H]1[C@@H]2C(=O)N1CCCCCCC1 | 0.727 | -0.407 | 0.811 | 1.51 | 0.425 | 0.17 | 0.374 | -0.295 | 2.53 | 1.92 | 0.0837 | 1.11 (inactive) | 0.489 | 0.0931 | 0.431 | 0.666 | 0.642 | 1.3 | 0.755 | 1.1
COC(=O)[C@@]1(Cc2ccc(F)cc2)[C@H]2c3cc(C(=O)N(C)C)n(CCc4c[nH]c5ccc(OC)cc45)c3C[C@H]2CN1C(=O)c1ccccc1 | 1.47 | -1.94 | -0.995 | 1.72 | 1.16 | 0.27 | 0.764 | 1.7 | 2.15 | 1.04 | 0.655 | 0.0904 (inactive) | 0.351 | 0.317 | 0.617 | 2.74 | 0.606 | 1.1 | -0.705 | -0.203
C=C[C@@H](C)[C@@H](OC(=O)Nc1ccc(OC)cc1)c1ccc(O)c2ccccc12 | 0.118 | -1.84 | 0.312 | -0.27 | -0.667 | -0.152 | -0.223 | -0.409 | -0.0999 | -0.511 | 0.199 | 0.725 (inactive) | -0.155 | -0.183 | 0.283 | 0.516 | -0.0028 | 0.349 | 0.897 | 0.323
CCOC(=O)C1=CC[C@@H](c2cccc(Cl)c2)N(S(=O)(=O)c2ccc(C)cc2)[C@H]1c1ccc(C#N)cc1 | 1.41 | -1.95 | 0.838 | 1.55 | 0.736 | 0.0266 | 0.0638 | 0.978 | 1.32 | 1.39 | 1.01 | 0.272 (inactive) | 0.159 | 0.0747 | 0.728 | 2.86 | 0.668 | 1.29 | -0.0727 | 1.11
Cc1ccc(S[C@]2(C(=O)NCCN3CCOCC3)CC(=O)N(C3CCCCC3)[C@@H]2c2ccc(CO)cc2)cc1 | 1.29 | -1.82 | -0.55 | 1.06 | -0.39 | -0.0685 | -0.186 | 0.0373 | 0.347 | 0.711 | 0.869 | 0.562 (inactive) | 0.0525 | -0.0621 | 0.617 | 1.83 | 0.437 | 1.16 | -0.179 | 1.07
COc1ccc(C#Cc2ccc3c(c2)[C@]2(C(=O)N3)[C@H](C(=O)N3CCN(c4ncccn4)CC3)[C@H]3C(=O)O[C@H](c4ccccc4)[C@H](c4ccccc4)N3[C@@H]2c2ccc(O)cc2)cc1 | 1.4 | -1.73 | 0.169 | 1.23 | 0.0193 | 0.115 | 0.315 | -0.406 | 0.399 | 0.531 | 0.413 | 0.345 (inactive) | -0.184 | 0.0086 | 0.327 | 1.19 | 0.76 | 1.3 | 0.7 | 1.05
C[N+](C)(C)CCCC[C@@H]1NC(=O)[C@H]2C[C@@H](C(=O)O)[C@@H](c3cccc(OCCO)c3)N2C1=O | 1.47 | -0.774 | 0.968 | 2.16 | 0.618 | 1.18 | 2.34 | 2.84 | 3.37 | 3.77 | 0.969 | 3.73 (inactive) | 1.14 | 0.402 | 0.758 | 3.12 | 1.07 | 1.31 | 1.17 | 1.22
C=CCN1C(=O)[C@@]2(O[C@@H](CCO)[C@H]([Si](C)(C)c3ccc(OC)cc3)[C@H]2C)c2cc(N3C(=O)COc4ccccc43)ccc21 | 1.33 | -5.18 | 0.345 | 0.695 | -0.334 | 0.149 | -0.0626 | -0.292 | 1.16 | 0.445 | 0.277 | 0.69 (inactive) | -0.141 | -0.14 | 0.277 | 1.4 | 0.0661 | 1.29 | -0.317 | 0.973
O=C1O[C@@H](c2ccccc2)[C@@H](c2ccccc2)N2[C@@H](c3ccc(O)cc3)[C@]3(C(=O)Nc4ccccc43)[C@@H](C(=O)N3CCCCCCC3)[C@H]12 | 1.47 | -1.93 | 0.695 | 2.86 | 1.61 | 1.37 | 2.07 | -0.531 | 4.6 | 3.12 | 0.875 | 5.98 (inactive) | 1.82 | 0.464 | 0.89 | 3.78 | 1.14 | 1.29 | 1.11 | 1.17

From PubChem BioAssay
